SW480 rerep: DNA re-replication induction in SW480 cells; SW480 DNA re-replication, Hoechst DNA content imaging, 48 h; AID 624297; Potency, µM (top dose mostly 46.1 µM), for the others: top-dose re-replication activation, actives largely listed as activators; 340,000 compounds, 1.8% hits; note: potency is the fitted concentration of half-maximal effect; % of control where 0% means no effect; nearly all actives have a fitted effect of over 55% in size
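First, 250 cells per well were seeded. Next, compound or vehicle (23 nL) was pinned in, plates sat 48 hr at 37 C. Finally Hoechst was added for 40 min before fluorescence scanning.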
ATXN2 expr inh: reduces ATXN2 reporter expression in HEK-293 cells; HEK-293 ATXN2-luciferase reporter, luminescence, 24 h; Potency, µM (titrated, usually from 57 µM), for inactives: top-dose activity change, negative = inhibition, hits mostly inhibitors; 360,000 compounds, 0.72% hits; AID 1745845; note: potency is the fitted concentration of half-maximal effect; % is set by controls: 0 for no effect and ±100 for the full control effect; nearly all actives have a fitted effect of over 55% in size
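ATXN2-luciferase reporter cells (luciferase flanked by upstream and downstream ATXN2 gene portions) were treated 24 h at 37 °C with compounds at up to 57 uM. SteadyGlo luminescence gave expression; GF-AFC fluorescence gave viability.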
MCF10A rerep: induces DNA re-replication in MCF 10a normal breast cells. MCF 10A DNA re-replication, Hoechst nuclear intensity, 48 h. Potency, µM (titrated, usually from 46.1 µM), for inactives: at the highest dose activity, positive = re-replication, actives largely listed as activators. 350,000 compounds, 2.9% hits; note: potency is the fitted concentration of half-maximal effect; % of control where 0% means no effect; nearly all actives have a fitted effect of over 50% in size
PINK1 expr mod: changes PINK1 expression; PINK1 immunofluorescence, high-content cytometry, 24 h; Potency, µM (highest dose often 76.6 µM), without a hit: at the top dose activation (PINK1 increase), actives largely listed as activators; 410,000 compounds, 0.2% hits; active = well fitted activation curve with a large enough effect; inconclusive = small, poorly fitted or top-dose-only effect; cell line not stated here; note: potency is the fitted concentration of half-maximal effect; % of control where 0% means no effect; nearly all actives have a fitted effect of over 65% in size
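Fluorescence from anti-PINK1 antibody, together with nuclear and cell stains, was scanned on a laser-scanning cytometer. Before staining, stable-line cells were incubated 24 hours with compounds at 5 concentrations; primary antibody 12 h at 10 degrees C.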
ATXN viability: viability counter-screen for ATXN expression inhibitors | S2 cells (HEK-293 line with an ATXN2-luciferase reporter) viability, CellTiter-Fluor protease fluorescence, 24 h | Potency, µM (series often up to 56.7 µM), usual class: cytotoxic | 400,000 compounds, 0.49% hits; note: potency is the fitted concentration of half-maximal effect; nearly all actives have a fitted effect of over 40% in size
IL-1B inflam inh: inhibitors of inflammasome signaling (IL-1 beta secretion) | 360,000 compounds, 4.7% hits | AID 743279 | activity change, % at 57.5 µM | THP-1 LPS/ATP IL-1B secretion, AlphaLISA, 16 h; hits give low values; in the data active = activity change below about -50%; inconclusive = mostly about -30% to -49%; note: % is set by controls: 0 for no effect and ±100 for the full control effect
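Secreted IL-1B measured by AlphaLISA bead assay after 16 h compound exposure of THP-1 cells; compounds (final up to 57.5 uM) added 1 h before LPS (250 ng/mL) and ATP (1.25 mM) stimulation; lower signal means less secretion.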
* marks the source's active call; other numbers are inactive results; i = inactive; ? = inconclusive; . = no result given; [ ] = another dose, or the depositor's remark. Only some compounds are listed: those with a hit (about 7.1% of all), similar ones and a draw of the others. Unless noted, calls come from the whole dose curve; as a rule, active = well fitted curve in the direction sought with a large enough effect; inconclusive = small, poorly fitted or top-dose-only effect, or another doubt; inactive = no such curve, though single readings can be large; an effect the other way counts as inactive or inconclusive.

SMILES	SW480 rerep	ATXN2 expr inh	MCF10A rerep	PINK1 expr mod	ATXN viability	IL-1B inflam inh
Cc1cc2cc(CN(Cc3nnnn3C3CCCCC3)CC3CCCO3)c(=O)[nH]c2cc1C (centres undefined)	13%	-24%	?	.	?	-66*
CN1C(=O)/C(=N\OC(=O)c2cccc3ccccc23)c2ccccc21	-1%	5%	-1%	0%[38.3 µM]	i	-100*
COc1ccc(N(C(=O)c2snc(C(N)=O)c2N)C(C(=O)NC2CCCCC2)c2ccc(C)o2)cc1 (centres undefined)	?	-12%	-18%	2%	?	-50*
Cc1ccc(SCCNC(=S)Nc2ccc(C)c(C)c2)cc1	?	0%	15µM*	-5%[38.3 µM]	i	-28
CC(C)CC(NC(=O)c1cccs1)c1nnc(SCc2ccc(Cl)c(Cl)c2)n1C (centres undefined)	12%	-22%	18µM*	10%	?	?
COc1ncccc1C(=O)NC1CCCc2c1cnn2-c1cc(C)cc(C)c1 (centres undefined)	-3%	-11%	9%	1%	i	-56*
O=[N+]([O-])c1ccc(Cl)c(-c2ccc(/C=N/n3cnnc3)o2)c1	-9%	0%	2%	11%	i	-26
Cc1ccc(-c2nc(Nc3ccc(O)cc3)c3ccccc3n2)cc1	?	14%	?	4%	i	-88*
CCOc1ccc2nc(NC(=O)Cn3[nH]c(=O)c4ccccc4c3=O)sc2c1	123%	.	21µM*	?	i	58
O=C(Nc1ccccc1)Nc1nnc(CSCc2ccccc2Cl)s1	.	?	15µM*	?	?	14
Cc1c(CCOC(=O)c2cc([N+](=O)[O-])cc([N+](=O)[O-])c2)sc[n+]1CC(=O)c1ccc(Br)cc1	19%	-13%[11.3 µM]	4%	0%	i	-97*
O=C(c1cnn2c1NC(c1ccco1)CC2C(F)(F)F)N1CCN(c2cccc(Cl)c2)CC1 (centres undefined)	?	?	7.3µM*	0%	i	-12
CCOc1ccccc1CNC(=O)c1ccc2c(c1)sc1nc(-c3cccc(OC)c3)cn12	.	.	.	3%	.	.
CCN1CCN(c2ccc(Nc3ccnc4ccccc34)cc2)CC1	15µM*	?	?	0%	i	-1
COc1ccc(N2C(=O)CSC23C(=O)N(CC(=O)NC2CCCCC2)c2ccccc23)cc1 (centres undefined)	.	.	.	4%	.	.
COc1cccc(CSc2nc3n(n2)C(c2cccs2)C(C(=O)Nc2ccccc2C)=C(C)N3)c1 (centres undefined)	.	1%	.	4%	i	.
CCN1c2cc(C)ccc2-n2cccc2C12CCN(C(=O)Nc1cc(OC)c(OC)c(OC)c1)CC2	.	.	.	0%	.	.
S=C(NCCSCc1ccc(Cl)c(Cl)c1)Nc1ccccc1	?	-13%	26µM*	0%	i	-25
Cc1ccc(C)c(C(=O)CN2C3=NCCCN3c3ccccc32)c1	2%	-33%	?	-1%[38.3 µM]	i	-66*
N#CCSc1nccc(/C=C/c2ccccc2)n1	8%	41%	10%	1%	i	-92*
CCC1(C2CCN(Cc3ccoc3)CC2)NC(=O)N(CC2COc3ccccc3O2)C1=O (centres undefined)	.	.	.	0%	i	.
O=C1c2cccc3cc([N+](=O)[O-])cc(c23)C(=O)N1CCN1CCCC1	?	?	?	-2%	i	-98*
O=C(Nc1ccc(-c2ccccc2)cc1)c1ccco1	-10%	-5%	-7%	0%	i	24
Cc1ccc(S(=O)(=O)N/N=C\c2cc3c(cc2Br)OCO3)cc1	?	-1%	4.6µM*	3%	i	16
Oc1ccc(CN2CCCCC2)c2cccnc12	7%	20µM*	-1%	-4%[38.3 µM]	13µM*	101

Screens: PubChem BioAssay, National Center for Advancing Translational Sciences (NCATS)
